These results are taken from PubChem BioAssay (NCATS).

Inconclusive results are not listed. Active and inactive are the calls of the source. Calls follow the shape of the dose curve; as a rule, active = well fitted curve in the direction sought with a large enough effect; inconclusive = small, poorly fitted or top-dose-only effect, or another doubt; inactive = no such curve, though single readings can be large; an effect the other way counts as inactive or inconclusive. Residues, ends and D or L forms follow the SMILES beside them.

The nature of test [1]: BET inhibitor-based combinations targeting novel dependencies in MECOM-rearranged (r) AML: MV-4-11 cell line (AID 2202233). Also: nearly all actives have a fitted effect of over 45% in size. The essentials: (§1)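 Cells at 500/well were exposed for 48 hr to MIPE v5.0 drugs as 11-point dose curves. Viability was read by CellTiter-Glo luminescence and normalized to DMSO and empty-well controls. Activity was expressed as AUC and per-cell-line Z-AUC.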

Test [2] can be described thus: BET inhibitor-based combinations targeting novel dependencies in MECOM-rearranged (r) AML: HNT-34 cell line (AID 2202234). Also: nearly all actives have a fitted effect of over 35% in size. Put shortly: as §1
A short description of test [3]: BET inhibitor-based combinations targeting novel dependencies in MECOM-rearranged (r) AML: UCSD-AML1 cell line (AID 2202235). Also: nearly all actives have a fitted effect of over 40% in size. The essentials:
as §1

Test [4] can be described thus: BET inhibitor-based combinations targeting novel dependencies in MECOM-rearranged (r) AML: AML-191 cell line (AID 2202236; also: nearly all actives have a fitted effect of over 35% in size). The essentials:
(§2)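 AML cell lines seeded at 500 cells/well, treated with 11-point dose curves for 48 h. Viability by CellTiter-Glo luminescence, normalised to DMSO and empty wells; activity expressed as AUC and per-cell-line Z-transformed AUC.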

The nature of test [5]: BET inhibitor-based combinations targeting novel dependencies in MECOM-rearranged (r) AML: AML-194 cell line (AID 2202237; also: nearly all actives have a fitted effect of over 40% in size). Put shortly: as §2
Potency is read from the fitted curve at half-maximal effect.

Regarding `NC(=O)c1cnc2[nH]ccc2c1NC1C2CC3C[C@H]1CC(O)(C3)C2` (stereo not given in full), the Potency in test [1] is 0.209 µM (active); in test [2], 8.33 µM (active); in test [3], 0.833 µM (active).
With `CCC1CCCCN1C(=O)n1ncc(C(O)(c2ccccc2)c2ccccc2)n1` (stereo not given), the Potency in test [1] is 14.8 µM (active); in test [3], 20.9 µM (active); in test [4], 14.8 µM (active).
In the case of `CN(C)c1ccc(O)c2c1C[C@H]1C[C@H]3[C@H](N(C)C)C(=O)C(C(N)=O)=C(O)[C@@]3(O)C(=O)C1=C2O`, the Potency entry in test [1] and in test [3] was “inactive” throughout. For the same compound, the Potency in test [2] was 13.2 µM (active).
For `Cc1ccc(-c2ncc(Cl)cc2-c2ccc(S(C)(=O)=O)cc2)cn1`, the Potency result in test [1], in test [2], in test [3], in test [4] and in test [5] was “inactive” in each case.
With `Cc1c(NC(=O)c2cc(C(N)=O)nc3cc(F)ccc23)c(C(F)(F)F)nn1Cc1ccc(C(C)(C)C)cc1`, the Potency result in test [1] and in test [3] was “inactive” in each case. In addition, the Potency in test [4] is 16.6 µM (active).
On to `NC(=O)c1ccc2nc(-c3ccc(C4(N)CCC4)cc3)c(-c3ccccc3)n2n1`, for which the Potency in test [1] was 4.17 µM (active); in test [3], 3.72 µM (active).
With `COc1c(Nc2ncc(Cl)c(N[C@H]3[C@H](C(N)=O)[C@@H]4C=C[C@@H]3C4)n2)ccc2c1CCC(N1CCOCC1)CC2` (stereo not given in full), the Potency in test [1] is 0.525 µM (active); in test [4], 18.6 µM (active). For the same compound, the Potency entry in test [3] and in test [5] was “inactive” in each case.
As for `CN[C@@H]1C[C@H]2O[C@@](C)([C@@H]1OC)n1c3ccccc3c3c4c(c5c6ccccc6n2c5c31)C(=O)N[C@H]4O`, the Potency in test [1] was 0.0215 µM (active); in test [2] it was 0.428 µM (active); in test [3] it was 0.135 µM (active); in test [4], 0.605 µM (active); in test [5] it was 0.382 µM (active).
The like results for `C[C@@H](O)[C@@H](C)Oc1nc(Nc2ccc(S(=N)(=O)C3CC3)cc2)ncc1C(F)(F)F` (stereo not given in full) were, in that order, 14.8 µM (active), 16.6 µM (active), 20.9 µM (active), 18.6 µM (active) and 16.6 µM (active).
For `Cc1ncc(NC(=O)c2cccc(C(F)(F)F)c2)cc1-c1cnc(OC2CCOCC2)c(N2CCOCC2)c1`, the Potency in test [1] is 16.6 µM (active); in test [2], 6.61 µM (active); in test [3], 8.33 µM (active); in test [4], 11.8 µM (active).
In the case of `CO[C@H]1C[C@@H]2CC[C@@H](C)[C@@](O)(O2)C(=O)C(=O)N2CCCC[C@H]2C(=O)O[C@H]([C@H](C)C[C@@H]2CC[C@@H](OCCO)[C@H](OC)C2)CC(=O)[C@H](C)/C=C(/C)[C@@H](O)[C@@H](OC)C(=O)[C@H](C)C[C@H](C)/C=C\C=CC=C1C`, the Potency in test [1] is 13.2 µM (active).
As for `[2H]c1nc(C)nc([2H])c1-c1cc(NC[C@@H](C)c2cccc3c(C(=O)NC)ccnc23)ncn1`, the Potency result in test [1] was “inactive”. For the same compound, the result in test [2] was inactive.
For the compound `Cn1cc(-c2nc(N[C@@H]3CCCC[C@@H]3N)c(F)c3c2C(=O)NC3)cn1`, the Potency in test [1] was 0.148 µM (active); in test [2], 2.35 µM (active).
On to `Cc1c(CN2CCN(C(=O)[C@H](C)O)CC2)sc2c(N3CCOCC3)nc(-c3cnc(N)nc3)nc12`, for which the Potency in test [1] was 0.525 µM (active); in test [3] it was 0.0525 µM (active).
As to `O=C(Nc1cccc(Nc2ncc(Br)c(NCCc3cnc[nH]3)n2)c1)N1CCCC1`, the Potency in test [1] was 0.118 µM (active); in test [2], 1.66 µM (active); in test [3] it was 1.18 µM (active); in test [5], 5.9 µM (active).
As to `Nc1nccc(-c2c(-c3ccc(F)cc3)ncn2C2CCN(Cc3ccon3)CC2)n1`, the Potency was 10.5 µM (active) in test [1] and 8.33 µM (active) in test [2].
As to `Cc1ccc(Nc2nnc(Cc3ccncc3)c3ccccc23)cc1Br`, the Potency in test [1] was 16.6 µM (active); in test [2] it was 20.9 µM (active). For the same compound, the Potency result in test [3] was “inactive”.
Take `COc1cc(NCc2ccc3nc(N)nc(N)c3c2C)cc(OC)c1OC`: the Potency in test [1] was 5.9 µM (active).
With `Cc1ccc(Nc2cc(N[C@@H]3CCCC[C@@H]3N)nnc2C(N)=O)nc1C`, the Potency was 3.72 µM (active) in test [1], 16.6 µM (active) in test [2], 18.6 µM (active) in test [4] and 20.9 µM (active) in test [5].
In the case of `Cc1ccc(-c2ccc(C)cn2)nc1`, the Potency entry in test [1] and in test [3] was “inactive” throughout.
For `COc1ccc2[nH]c(C(=O)N3CCC(CC(C)(C)O)CC3)cc2c1`, the Potency entry in test [1], in test [2], in test [3] and in test [5] was “inactive” each time.
Turning to `N[C@@H](CCC(=O)O)C(=O)N[C@@H](Cc1c[nH]c2ccccc12)C(=O)O` (H-Glu-Trp-OH), the Potency result in test [1], in test [2], in test [3] and in test [5] was “inactive” each time.
As for `COc1cc(OCc2cccc(-c3ccccc3)c2C)cc(OC)c1CN1CCCC[C@H]1C(=O)O`, the Potency in test [1] was 20.9 µM (active). Also, the Potency entry in test [3] was “inactive”.
